From PubChem BioAssay
The list is not random: actives were taken first. Their share in the collection is about 10%.
HEK cytotox: HEK 293 cell cytotoxicity | 6.6% of 94,000 active | HEK 293 viability, ATP luminescence (CellTiter-Glo), 48-72 h | Potency, µM (highest dose often 115 µM), for the others: at the highest dose activity change, negative = cytotoxicity, usual class: inhibitors; further: on the % scale 0 is the no-effect control and ±100 the full control effect; nearly all actives have a fitted effect of over 60% in size
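Cells seeded first (HEK 293, 250 cells/well), then compound added by pintool. Incubation ran 48 or 72 hr at 37 degree Celsius. CellTiter-Glo was added and luminescence imaged after 10 min at room temperature.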
3T3 cytotox: NIH 3T3 cell cytotoxicity; Potency, µM (titrated, usually from 96.7 µM), for the others: at the top dose activity change, negative = cytotoxicity, hits mostly inhibitors; AID 1345082; NIH 3T3 viability, CellTiter-Glo ATP luminescence, 48-72 h; 4.3% of 94,000 active; further: on the % scale 0 is the no-effect control and ±100 the full control effect; nearly all actives have a fitted effect of over 55% in size
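Luminescent ATP readout (CellTiter-Glo, 10 min RT) after 48 or 72 hr compound exposure of NIH 3T3 cells seeded at 400 cells/well in 1536-well format; quantitative HTS.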
FLuc inh-1: Photinus pyralis luciferase inhibition; 2.5% of 76,000 active; P08659; Potency, µM (series often up to 115 µM), hits mostly inhibitors; AID 1347043; purified P. pyralis luciferase, luminescence, biochemical; further: on the % scale 0 is the no-effect control and ±100 the full control effect; nearly all actives have a fitted effect of over 65% in size
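Luminescence read by CCD imaging after purified firefly luciferase (10nM final) was added to substrate buffer holding 10uM D-luciferin and 10uM ATP, pH 7.5, pre-dosed with compound.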
GPT2 inh: inhibitors of human GPT2 alanine aminotransferase | Q8TD30 | Recombinant GPT2, coupled pyruvate oxidase/HRP Amplex Red fluorescence | Potency, µM (doses to about 57.7 µM), for the others: at the top dose activity change, negative = inhibition, most hits filed as inhibitors | 0.25% of 100,000 active | AID 1671188; further: on the % scale 0 is the no-effect control and ±100 the full control effect; nearly all actives have a fitted effect of over 60% in size
Target sequence (Q8TD30 whole entry, looked up): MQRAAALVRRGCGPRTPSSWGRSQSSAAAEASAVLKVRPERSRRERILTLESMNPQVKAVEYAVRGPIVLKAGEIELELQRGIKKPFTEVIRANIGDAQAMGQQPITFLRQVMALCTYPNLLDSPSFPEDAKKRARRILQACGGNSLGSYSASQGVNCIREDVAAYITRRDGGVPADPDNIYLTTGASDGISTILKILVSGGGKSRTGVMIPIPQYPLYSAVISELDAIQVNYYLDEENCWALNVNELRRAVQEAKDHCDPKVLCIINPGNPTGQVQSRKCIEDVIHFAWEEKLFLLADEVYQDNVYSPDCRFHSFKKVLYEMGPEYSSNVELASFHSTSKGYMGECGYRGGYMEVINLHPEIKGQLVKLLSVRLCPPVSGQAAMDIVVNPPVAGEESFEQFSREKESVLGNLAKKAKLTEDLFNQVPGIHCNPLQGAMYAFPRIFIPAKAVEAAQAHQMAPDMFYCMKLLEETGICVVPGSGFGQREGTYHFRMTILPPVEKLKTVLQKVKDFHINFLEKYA
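Fluorescence of coupled pyruvate oxidase/HRP/Amplex Red system (50uM Amplex, 30 min, dark) reports pyruvate formed by GPT2. Enzyme reaction: 10ng/uL GPT2, 2mM L-alanine, 250uM a-KG, 30 min room temperature, pH 7.5; 50uM AOA control.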
NPR1 antag: human Npr1 receptor antagonism; P16066; HEK293 hNpr1 GloSensor cGMP, ANP-stimulated luminescence; Potency, µM (titrated, usually from 46.3 µM), for inactives: top-dose activity change, negative = inhibition, usual class: inhibitors; 1.6% of 76,000 active; calls by dose curve; further: on the % scale 0 is the no-effect control and ±100 the full control effect; nearly all actives have a fitted effect of over 60% in size
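Compound pre-incubated 30 min at room temperature on GloSensor-loaded HEK293 cells stably carrying hNpr1 and the pGS-40F cGMP biosensor. Stimulation uses hNppA at 0.1 nM final; luminescence is taken at baseline and 20 min post-agonist.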
FLuc SDR -ATP: stabilizes firefly luciferase without ATP; Purified FLuc-C-HiBiT, Nano-Glo HiBiT luminescence, no ATP; 7.8% of 1,300 active; shares compounds with FLuc inh-1; Potency, µM (highest dose often 32.7 µM), inactives show at the highest dose activation (signal gain), most hits filed as activators; further: nearly all actives have a fitted effect of over 55% in size
FLuc SDR ATP: binders stabilizing firefly luciferase, plus ATP | purified FLuc-C-HiBiT + ATP, HiBiT complementation luminescence | Potency, µM (highest dose often 32.7 µM), inactives show at the highest dose activation (gain of signal), actives largely listed as activators | 8.7% of 1,300 active | AID 1963319 | shares compounds with FLuc inh-1;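 further: signal reports ligand binding via conformational change of the enzyme rather than luciferase catalysis; % of control where 0% means no effect; nearly all actives have a fitted effect of over 55% in size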
FLuc inh-2: firefly luciferase enzyme inhibition | shares compounds with FLuc inh-1 | AID 1963320 | Potency, µM (titrated, usually from 32.7 µM), inactives show at the highest dose activity change, negative = inhibition, usual class: inhibitors | 42% of 1,300 active | purified FLuc-C-HiBiT enzyme, luciferin luminescence; further: on the % scale 0 is the no-effect control and ±100 the full control effect; nearly all actives have a fitted effect of over 70% in size
* marks the source's active call; other numbers are inactive results; i = inactive; u = inconclusive; x = not tested or not shown; [ ] = dose if it differs, or a comment. Unless noted, the call rests on the fitted dose curve; in most records, active means well fitted curve in the direction sought with a large enough effect; inconclusive means small, poorly fitted or top-dose-only effect, or another doubt; inactive means no such curve, though single readings can be large; an effect the other way counts as inactive or inconclusive. Potency means the concentration at half of the fitted maximal effect.

SMILES	HEK cytotox	3T3 cytotox	FLuc inh-1	GPT2 inh	NPR1 antag	FLuc SDR -ATP	FLuc SDR ATP	FLuc inh-2
CCn1cc(CN2CCCC(c3nc4c(C)cccc4[nH]3)C2)cc1C#N (configuration not stated)	u	u	i	i	-27%	x	x	x
CNC(=O)CCn1ncc2cc(OCc3ccccc3-c3ccc(OC)cc3Cl)ccc21	u	u	i	-52%	-12%	x	x	x
CC(C)c1ccc(NC(=O)c2ccc(CN3C(=O)NC4(CCOCC4)C3=O)cc2)cc1	u	40µM*	2µM*	5%	10µM*	u	u	3.5µM*
CN(C)c1nc2c(c(=O)[nH]1)CCN(Cc1ccc(F)cc1Cl)CC2	-8%	-9%	i	2%	-12%	x	x	x
O=C(NC1CCCCC1)N1C2CCC1CN(c1ccc(C(F)(F)F)cc1)C2	u	u	x	-5%	x	x	x	x
C[S+](=O)([O-])c1ccc(-c2nccc3c(=O)cc(-c4cccnc4)oc23)cc1	u	25µM*	i	u	-3%[70.6 µM]	x	x	x
Nc1nccc(-c2c(-c3ccc(F)cc3)ncn2C2CCNCC2)n1	x	x	x	x	x	15%	8%	3%
COc1cc(CNC(=O)[C@@H]2C[C@@H](c3ccc(F)cc3)N(Cc3ccccc3)C2)cc(OC)c1	u	-26%	i	-13%	-5%	x	x	x
C[S+](=O)([O-])c1cccc(NC(=O)Cc2c[nH]c3ncc(-c4ccccc4)cc23)c1	u	-2%[138 µM]	u	5%[88.5 µM]	u	x	x	x
Fc1ccc(NCc2ccccc2-c2nnc(-c3ccccc3Cl)o2)cc1Cl	x	x	x	x	x	17%	9%	u
O=[S+]1([O-])NC2(CCN(Cc3ccc(F)cc3)C2)CNc2ccccc21 (configuration not stated)	u	-22%	i	i	-5%	x	x	x
COc1cccc(CN2C(=O)OC3(CCN(Cc4ccc(F)cc4)CC3)C2(C)c2cccnc2)c1 (configuration not stated)	u	u	i	2%	3%	x	x	x
COc1ccc(NC(=O)N2CCc3c(C(=O)Nc4ccc5c(c4)OCO5)cccc32)cc1	u	-21%	2.8µM*	i	13µM*	15%	1.2µM*	0.88µM*
O=C(C1CCN(c2nc(-c3ccccc3)nc3c2CCC3)CC1)N1CCNCC1	u	u	i	-6%	10%	x	x	x
COc1ccc(-c2nc(C(=O)N3CCN(c4ncccn4)CC3)n3ccccc23)cc1	u	-16%	u	i	-17%	x	x	x
C/C=C(\C)C(=O)O[C@H]1C=CC(=O)O[C@H]1/C=C/[C@H](O)[C@@H](C)O	x	x	x	i	x	x	x	x
Cc1nc(-c2cccc(Cl)c2)n(CC(=O)NCc2ccc(F)cc2)c(=O)c1CCO	u	u	i	i	-14%	x	x	x
COCC1CN(C2CCC2)CC12CCN(C(=O)c1ccccc1C)CC2 (configuration not stated)	u	u	i	i	-17%	x	x	x
O=C(Nc1ccc2c(c1)OCCO2)N1CC(c2nc(CCOCC3CC3)no2)C1	u	-26%	11µM*	3%	2%	21%	13%	u
Cc1nc(N2CCN(C(=O)c3ccc(C)s3)CC2)cc(C(F)(F)F)n1	-26%	u	i	i	-18%	x	x	x
COc1ccc(C(=O)N2CCC3(CC(C(C)C)=NO3)C2)cc1 (configuration not stated)	1%	0%	x	i	x	x	x	x
COCCNC(=O)c1ccc(OC2CCN(CCc3ccccc3)CC2)c(Cl)c1	u	u	i	i	11%	x	x	x
Cc1cn2nc(C(=O)Nc3ccc(N(C)C)cc3)cc2c(N2CCCC2)n1	u	u	5µM*	u	10%	13%	13%	u
Cc1nonc1COc1ccc(C(=O)Nc2cccc(-c3nc4ccccc4s3)c2)cc1	x	x	x	x	x	9%	10%	u
CCc1ccc(-n2nc(CO)c(C(=O)NC)n2)cc1	x	x	x	x	x	u	19%	u
COc1cccc(C(=O)N2CCCN(c3ccc4nnc(C)n4n3)CC2)c1	i	1%	x	x	x	x	x	x
O=C(Nc1ccccc1)c1nc2c(o1)CCN(Cc1ccc(O)cc1)CC2	u	-30%[138 µM]	0.56µM*	1%[88.5 µM]	25µM*	u	u	5.1µM*
CCCOC(=O)CSc1ncnc2sc3c(c12)CCC(C)C3 (configuration not stated)	x	x	x	x	x	16%	11%	u
